Laboratory results as given in PubChem BioAssay (Tox21).
Inconclusive results are not listed. The source made the active and inactive calls. Unless noted, calls follow the shape of the dose curve; as a rule, active = well fitted curve in the direction sought with a large enough effect in the repeat runs; inconclusive = weak or mixed curves; inactive = no such curve, though single readings can be large; an effect the other way counts as inactive or inconclusive.

How the values were obtained:
[1] = qHTS assay to identify small molecule agonists of the androgen receptor (AR) signaling pathway in the presence of an antagonist - cell viability counter screen (AID 1259379);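 also: MDA-kb2 human breast cancer cells carrying an MMTV luciferase reporter; series mostly up to about 92 µM; nearly all actives have a fitted effect of over 25% in size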
Outline: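 Seed MDA-kb2 at 3,000 cells/well; incubate 5 hr, 37C, 0% CO2. Add nilutamide to 3.0uM final, then pin compounds at 15 concentrations. Incubate 16 hr. Add CellTiter-Fluor at 15 hr, read fluorescence after 1 hr.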

[2] = qHTS assay to identify small molecule agonists of the estrogen receptor beta (ER-beta) signaling pathway - cell viability counter screen (AID 1259380); also: nearly all actives have a fitted effect of over 30% in size
Outline: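 CellTiter-Glo read, 30 min RT, same wells as bla assay; cells ER-beta-UAS-bla HEK293T; 16 hr compound, 37C; medium 2% charcoal-stripped FBS.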

[3] = qHTS assay to identify small molecule antagonists of the estrogen receptor beta (ER-beta) signaling pathway - cell viability counter screen (AID 1259382);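 also: HEK293T cells carrying ER-beta-UAS-bla reporter stimulated with estradiol; series mostly up to about 92 µM; nearly all actives have a fitted effect of over 55% in size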
Outline: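 In this multiplexed counter screen, cells were seeded at 2,000 per well in medium with 2% charcoal-stripped FBS and incubated 6 hr before compound and 1nM final E2 were added. Sixteen hours later, ATP-based luminescence reported viability.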

[4] = target: Estrogen receptor (Homo sapiens) (UniProt P03372); experiment: qHTS assay to identify small molecule agonists of the estrogen receptor alpha (ER-alpha) signaling pathway in the presence of an antagonist (AID 1259383; calls by dose curve; also: top concentration of the series differs between compounds; nearly all actives have a fitted effect of over 15% in size)
Outline: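 Stably transfected VM7Luc4E2 reporter cells, kept 5 days in charcoal-stripped serum, received ICI-182,780 at 10.0nM final before compound addition. Following 22hr incubation at 37C and 5% CO2, luciferase signal was read by luminescence.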

[5] = qHTS assay to identify small molecule agonists or antagonists of the thyroid stimulating hormone receptor (TSHR) signaling pathway - wild type cell line counter screen (AID 1259384; calls by dose curve)
Outline: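 Wild-type Hek293 cells, 800/well, 18 h at 37C, then compound with Ro20-1724 for 30 min RT. cAMP by HTRF (cAMP-d2/anti-cAMP cryptate), 1 h RT, fluorescence read. 15 concentrations, triplicates.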

[6] = target: Thyrotropin receptor (Homo sapiens) (UniProt P16473); experiment: qHTS assay to identify small molecule antagonists of the thyroid stimulating hormone receptor (TSHR) signaling pathway (AID 1259385; calls by dose curve; also: nearly all actives have a fitted effect of over 20% in size)
Outline: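 TSHR-HEK293 cells (800/well) plated 18 h, then compounds with Ro20-1724 and TSH at 1.5 ng/mL final, 30 min at room temperature. cAMP quantified by HTRF (cAMP-d2/anti-cAMP-cryptate, 1 h); 15 concentrations in triplicate.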

[7] = qHTS assay to identify small molecule agonists of the estrogen receptor alpha (ER-alpha) signaling pathway in the presence of an antagonist - cell viability counter screen (AID 1259386);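 also: series mostly up to about 92 µM; cells exposed to compounds for 22 h at 37 °C before the viability read; nearly all actives have a fitted effect of over 30% in size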
Outline: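 Viability counter screen using VM7Luc4E2 (full-length ER-alpha, four ERE-luciferase). The cells were treated with compounds alongside ICI-182,780 10.0nM for 22hr, and live-cell protease fluorescence was quantified with CellTiter-Fluor.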

[8] = qHTS assay to identify small molecule antagonists of the progesterone receptor (PR) signaling pathway - cell viability counter screen (AID 1346798); also: series mostly up to about 92 µM; nearly all actives have a fitted effect of over 50% in size
Outline: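 PR-UAS-bla HEK293T cells in medium with 2% charcoal-stripped FBS were treated with compounds plus R5020 for 16 hr at 37C. Cell viability was then read by CellTiter-Glo luminescence after 30 min at room temperature in the same wells.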

[9] = qHTS assay to identify small molecule agonists of the progesterone receptor (PR) signaling pathway - cell viability counter screen (AID 1346799; calls by dose curve; also: nearly all actives have a fitted effect of over 45% in size)
Outline: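 PR-UAS-bla HEK293T cells, 3,000 per well in medium with 2% charcoal-stripped FBS, were preincubated 6 hr at 37C, then exposed to compounds for 16 hr; viability was read as CellTiter-Glo luminescence after 30 min at room temperature.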

[10] = qHTS assay to identify small molecule antagonists of the TGF-beta/Smad signaling pathway - cell viability counter screen (AID 1346824); also: nearly all actives have a fitted effect of over 50% in size
Outline: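 SBE-bla HEK 293T cells, incubated overnight, then compound plus 0.25 ng/mL TGF-beta1 (stock added) for 5 hr at 37 C. Viability was read in the same wells by CellTiter-Glo luminescence after 30 min at room temperature.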

[11] = qHTS assay to identify small molecule agonists of the TGF-beta/Smad signaling pathway (AID 1346859; active = well fitted activation curve with a large enough effect in the signal ratio in the repeat runs, not every such curve was filed as active; the % refers to the signal ratio; also: series mostly up to about 77 µM)
Outline: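 HEK 293T cells stably carrying a beta-lactamase reporter driven by the Smad binding element were seeded overnight, exposed to DMSO-dissolved compounds for 5 hr at 37 C, 5% CO2, then loaded with FRET substrate for 2 hr at room temperature.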

[12] = Human pregnane X receptor (PXR) small molecule agonists, qHTS cell viability counter screen (AID 1346977); also: nearly all actives have a fitted effect of over 50% in size
Outline: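 PXR-Luc HepG2 cells in medium with 5% charcoal-stripped FBS were pre-incubated 5hr, then exposed to compounds for 24hr at 37C. Viability was read in the same wells by CellTiter-Fluor fluorescence, reagent added after 23hr with a 1hr incubation.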

[13] = target: Progesterone receptor (Homo sapiens) (UniProt P06401); experiment: qHTS assay to identify small molecule agonists of the progesterone receptor (PR) signaling pathway (AID 1346784; calls by dose curve; also: nearly all actives have a fitted effect of over 30% in size)
Outline: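 PR-UAS-bla HEK 293T cells carrying a UAS-driven beta-lactamase reporter were seeded in medium with 2% charcoal-stripped FBS, preincubated 6 hr at 37C, then exposed to compounds in DMSO for 16 hr; agonism was read by LiveBLAzer B/G FRET fluorescence.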

[14] = target: Progesterone receptor (Homo sapiens) (UniProt P06401); experiment: qHTS assay to identify small molecule antagonists of the progesterone receptor (PR) signaling pathway (AID 1346795; active = well fitted inhibition curve with a large enough effect in the signal ratio in the repeat runs, not every such curve was filed as active; the % refers to the signal ratio)
Outline: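 PR-UAS-bla HEK293T cells carrying a UAS-driven beta-lactamase reporter were plated in medium with 2% charcoal-stripped FBS and rested 6 hr at 37C. Compounds were added with 1 nM R5020 (final) for 16 hr, then FRET substrate loaded 2 hr at room temperature.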

[15] = target: Thyrotropin-releasing hormone receptor (Homo sapiens) (UniProt P34981); experiment: qHTS assay to identify small molecule antagonists of the thyrotropin-releasing hormone receptor (TRHR) signaling pathway (AID 1346877; active = well fitted inhibition curve with a large enough effect in the repeat runs, not every such curve was filed as active; also: series mostly up to about 51 µM)
Outline: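 Following an 18 h incubation at 37 °C and a 2 h calcium dye load, TRHR-HEK293 cells were exposed to compound (5 min, room temperature) and challenged with TRH, 1 nM final.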

[16] = target: Thyrotropin-releasing hormone receptor (Homo sapiens) (UniProt P34981); experiment: qHTS assay to identify small molecule agonists of the thyrotropin-releasing hormone receptor (TRHR) signaling pathway (AID 1346891; calls by dose curve; also: series mostly up to about 58 µM)
Outline: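 TRHR-expressing HEK293 cells were plated 18 h at 37 °C/5% CO2, loaded with calcium dye 2 h at 37 °C, then given compound in DMSO; fluorescence was read kinetically for 3 min at 1 s intervals.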

[17] = qHTS assay to identify small molecule agonists of the TGF-beta/Smad signaling pathway - cell viability counter screen (AID 1346829); also: top concentration of the series differs between compounds; nearly all actives have a fitted effect of over 45% in size
Outline: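 HEK 293T SBE-bla line, 5 hr compound exposure at 37 C, multiplexed CellTiter-Glo viability read by luminescence.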

Measured: Potency

Estrogen receptor (Homo sapiens), sequence (P03372 whole entry, looked up): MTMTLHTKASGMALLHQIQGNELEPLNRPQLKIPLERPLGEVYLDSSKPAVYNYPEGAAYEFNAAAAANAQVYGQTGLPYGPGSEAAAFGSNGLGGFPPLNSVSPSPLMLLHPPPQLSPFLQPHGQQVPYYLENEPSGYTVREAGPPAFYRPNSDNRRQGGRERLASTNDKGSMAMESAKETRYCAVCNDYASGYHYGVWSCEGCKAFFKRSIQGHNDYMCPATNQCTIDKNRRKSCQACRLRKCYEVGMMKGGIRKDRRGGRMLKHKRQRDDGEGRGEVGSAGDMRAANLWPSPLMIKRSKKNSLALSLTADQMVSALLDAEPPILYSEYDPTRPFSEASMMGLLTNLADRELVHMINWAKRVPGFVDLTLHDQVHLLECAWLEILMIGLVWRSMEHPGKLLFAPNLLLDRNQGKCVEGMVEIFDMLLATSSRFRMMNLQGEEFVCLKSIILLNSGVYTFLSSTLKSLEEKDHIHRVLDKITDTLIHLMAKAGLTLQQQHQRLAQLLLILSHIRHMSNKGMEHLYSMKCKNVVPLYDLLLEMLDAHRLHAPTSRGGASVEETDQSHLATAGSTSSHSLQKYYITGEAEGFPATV
Thyrotropin receptor (Homo sapiens), sequence (P16473 whole entry, looked up): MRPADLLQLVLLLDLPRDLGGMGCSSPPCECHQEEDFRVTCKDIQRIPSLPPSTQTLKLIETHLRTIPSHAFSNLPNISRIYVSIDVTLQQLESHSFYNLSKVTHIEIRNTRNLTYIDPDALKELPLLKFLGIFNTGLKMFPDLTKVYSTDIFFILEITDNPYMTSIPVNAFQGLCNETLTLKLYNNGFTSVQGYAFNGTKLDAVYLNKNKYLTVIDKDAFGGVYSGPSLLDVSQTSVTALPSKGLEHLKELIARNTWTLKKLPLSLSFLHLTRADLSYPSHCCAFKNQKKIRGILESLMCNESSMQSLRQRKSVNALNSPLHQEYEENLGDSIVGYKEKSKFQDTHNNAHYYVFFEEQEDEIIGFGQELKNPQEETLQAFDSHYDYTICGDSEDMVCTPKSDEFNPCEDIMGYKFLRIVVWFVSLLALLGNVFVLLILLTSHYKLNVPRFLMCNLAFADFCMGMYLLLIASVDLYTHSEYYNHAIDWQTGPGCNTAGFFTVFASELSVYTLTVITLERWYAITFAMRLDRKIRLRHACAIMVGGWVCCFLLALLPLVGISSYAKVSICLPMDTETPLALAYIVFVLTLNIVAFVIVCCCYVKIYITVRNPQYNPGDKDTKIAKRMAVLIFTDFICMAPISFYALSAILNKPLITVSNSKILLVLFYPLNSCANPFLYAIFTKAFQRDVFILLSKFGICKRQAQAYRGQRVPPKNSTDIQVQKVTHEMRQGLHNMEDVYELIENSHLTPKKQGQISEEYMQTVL
Thyrotropin-releasing hormone receptor (Homo sapiens), sequence (P34981 whole entry, looked up): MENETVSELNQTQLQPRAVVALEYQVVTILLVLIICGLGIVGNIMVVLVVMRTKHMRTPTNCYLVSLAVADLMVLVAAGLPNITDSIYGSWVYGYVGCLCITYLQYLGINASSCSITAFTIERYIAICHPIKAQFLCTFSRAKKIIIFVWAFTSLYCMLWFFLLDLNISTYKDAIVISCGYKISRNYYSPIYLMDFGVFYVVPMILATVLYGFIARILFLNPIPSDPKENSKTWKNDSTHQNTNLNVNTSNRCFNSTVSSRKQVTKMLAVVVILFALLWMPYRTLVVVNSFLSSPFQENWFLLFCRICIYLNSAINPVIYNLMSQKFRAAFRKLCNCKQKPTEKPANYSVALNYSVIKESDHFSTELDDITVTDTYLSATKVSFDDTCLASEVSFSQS
Progesterone receptor (Homo sapiens), sequence (P06401 whole entry, looked up): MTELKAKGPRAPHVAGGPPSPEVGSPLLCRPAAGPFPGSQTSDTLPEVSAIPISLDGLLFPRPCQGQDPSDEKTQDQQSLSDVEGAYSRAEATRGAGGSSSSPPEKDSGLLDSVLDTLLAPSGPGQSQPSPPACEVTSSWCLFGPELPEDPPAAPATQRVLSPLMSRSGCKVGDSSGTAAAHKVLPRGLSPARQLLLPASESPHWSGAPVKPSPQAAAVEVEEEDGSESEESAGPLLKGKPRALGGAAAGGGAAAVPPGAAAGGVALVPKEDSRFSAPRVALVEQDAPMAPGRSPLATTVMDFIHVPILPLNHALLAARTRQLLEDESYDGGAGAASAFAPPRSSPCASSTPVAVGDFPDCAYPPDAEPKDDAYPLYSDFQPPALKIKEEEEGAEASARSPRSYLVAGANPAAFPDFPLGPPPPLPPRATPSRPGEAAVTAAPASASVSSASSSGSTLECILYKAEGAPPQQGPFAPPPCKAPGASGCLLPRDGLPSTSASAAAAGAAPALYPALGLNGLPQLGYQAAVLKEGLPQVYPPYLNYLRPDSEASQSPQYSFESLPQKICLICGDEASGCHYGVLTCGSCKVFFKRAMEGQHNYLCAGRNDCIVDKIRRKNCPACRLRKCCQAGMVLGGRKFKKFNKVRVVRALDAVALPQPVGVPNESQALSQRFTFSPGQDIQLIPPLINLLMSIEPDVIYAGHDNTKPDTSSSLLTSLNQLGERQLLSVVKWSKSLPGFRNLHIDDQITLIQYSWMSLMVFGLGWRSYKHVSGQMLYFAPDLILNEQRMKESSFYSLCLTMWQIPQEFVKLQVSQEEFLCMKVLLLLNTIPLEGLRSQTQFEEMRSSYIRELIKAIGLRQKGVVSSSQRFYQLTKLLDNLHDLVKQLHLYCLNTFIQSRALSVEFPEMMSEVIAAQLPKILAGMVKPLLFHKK

OCC(O)CCl (stereo unspecified)
not listed: [13] | [14] | [15] | [16] | [17]
inactive: all other assays above

Sc1ccccc1
not listed: [11] | [17]
inactive: all other assays above

Cc1cccc(N)c1
not listed: [5] | [6] | [17]
inactive: all other assays above

Cl/C=C/Cl
not listed: [17]
inactive: all other assays above

C[C@H]1C(=O)O[C@@H]2CCN3CC=C(COC(=O)[C@](C)(O)[C@]1(C)O)[C@H]23
not listed: [11] | [12] | [13] | [14] | [17]
inactive: all other assays above

Cc1ccccc1N
not listed: [4] | [11] | [12] | [15] | [16] | [17]
inactive: all other assays above

C=CCN=C=S
not listed: [8] | [11] | [12] | [15] | [16] | [17]
inactive: all other assays above

Oc1ccc(Cl)cc1
not listed: [4] | [11] | [12]
inactive: all other assays above

CCOP(=S)(OCC)Oc1cc(C)nc(C(C)C)n1
not listed: [4]
inactive: all other assays above
